Compound activity (PubChem BioAssay)
Most compounds without a hit are left out; they make up all but 0.52% or so of the library.
CatS inh – human cathepsin S inhibition; P25774; recombinant cathepsin S, AMC dipeptide fluorescence, pooled mixtures; hit rate 0.06% among 62,000; inhibition, %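 (tested at 5 µM per compound within 10-compound mixtures)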; in the data active means inhibition above about 32%, passing the limit was not always enough
Target sequence (P25774 115-331 limits assumed): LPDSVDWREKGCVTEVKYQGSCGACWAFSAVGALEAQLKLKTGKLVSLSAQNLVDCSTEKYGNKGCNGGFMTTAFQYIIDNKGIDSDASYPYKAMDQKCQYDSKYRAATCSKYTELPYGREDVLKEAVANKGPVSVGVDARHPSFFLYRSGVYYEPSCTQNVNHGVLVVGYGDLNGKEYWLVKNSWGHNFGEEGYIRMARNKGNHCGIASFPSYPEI
CatB mixtures – inhibitors of human cathepsin B in compound mixtures | P07858 | Purified cathepsin B, AMC dipeptide fluorescence | inhibition, %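 (ten-compound pools at 5 µM per compound and 50 µM total)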 | hit rate 0.06% among 62,000 | AID 488; in the data active means inhibition above about 22%, passing the limit was not always enough
CatB block – inhibitors of human cathepsin B. purified cathepsin B, fluorogenic substrate, fluorescence. inhibition, %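 (tested at 10 µM)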. hit rate 0.1% among 63,000. AID 453; in the data active means inhibition above about 21%
CatL block – inhibitors of human cathepsin L. P07711. purified cathepsin L, fluorogenic substrate, fluorescence. inhibition, %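 (tested at 10 µM)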. hit rate 0.17% among 58,000. AID 460; in the data active means inhibition above about 45%
Target sequence (P07711 114-288 limits assumed): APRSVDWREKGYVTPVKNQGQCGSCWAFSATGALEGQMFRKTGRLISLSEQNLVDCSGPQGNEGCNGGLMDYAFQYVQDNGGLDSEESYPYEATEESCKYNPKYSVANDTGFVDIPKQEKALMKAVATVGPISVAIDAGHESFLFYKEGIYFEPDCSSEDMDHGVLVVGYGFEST
Target sequence (P07711 292-333 limits assumed): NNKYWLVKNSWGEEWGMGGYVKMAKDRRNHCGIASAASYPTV
Htt clearance – compounds clearing mutant huntingtin protein | HeLa Exon1htt(103Q)mCFP, aggregate imaging; zero = plate's median compound well | inhibition, % at 1.5 µM | hit rate 0.42% among 47,000;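 active means inhibition of aggregate fluorescence above about 70%, also judged a hit by eye on the cell image, limit read from the data, passing the limit was not always enough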;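 further: cells exposed to compound for three days before fixation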
Large screens that a line does not name were inactive.

Nc1nonc1-c1nc2ccccc2n1CC(=O)N1CCCCC1	CatB mixtures 86.1, CatB block 81.2, CatL block 66.2 (no result: Htt clearance)
Cn1c(C(=O)NCCN2CCc3ccccc3C2)cc2c(=O)n(C)c3ccccc3c21	CatS inh 73.6 (no result: Htt clearance)
O=C(OC(C(=O)NCc1cccs1)c1ccccn1)c1cccs1 (stereo unspecified)	CatB mixtures 28.5, CatB block 35.0 (no result: Htt clearance)
CCSc1nc2ccccc2n1CC(=O)N1CCCCC1	CatL block 56.0 (no result: Htt clearance)
CCOc1ccc(-c2nnn(CC(=O)NCc3cccs3)n2)cc1	none
O=C(Nc1ccccc1-c1ccccc1)c1cnccn1	none (no result: Htt clearance)
O=C(COC(=O)CN1C(=O)c2ccccc2C1=O)Nc1ncc(Cl)cc1Cl	none (no result: Htt clearance)
O=C(CCN1C(=O)c2ccccc2C1=O)OCN1C(=O)c2ccccc2C1=O	none
O=C(/C=C\Nc1cccc(F)c1)c1ccc2c(c1)OCO2	Htt clearance 83.6 (no result: CatL block)
Nc1nonc1-c1nc2ccccc2n1CC(=O)O	none (no result: CatS inh, CatB mixtures, CatB block, CatL block)
CC(C)Cn1c(SCC(=O)c2ccc(Cl)s2)nnc1-c1ccco1	none
CC(NS(=O)(=O)c1ccc(F)cc1)C(c1cccs1)N1CCN(C)CC1 (stereo unspecified)	none (no result: Htt clearance)
Cc1sc2nc(CN(Cc3cccs3)C(=O)C3CC3)[nH]c(=O)c2c1C	none
Cc1ccc(C2C(C(=O)c3cc4ccccc4o3)=C(O)C(=O)N2CCCN(C)C)cc1 (stereo unspecified)	none (no result: CatS inh, CatB mixtures, Htt clearance)
Cc1cc(C(=O)CSc2nnc(-c3cccnc3)n2-c2ccccc2F)c(C)n1CC1CCCO1 (stereo unspecified)	none (no result: CatS inh, CatB mixtures, CatB block, CatL block)
CC(C)NC(=O)Cn1c(SCC(=O)N2CCCCCC2)nc2ccccc21	none
COc1ccc(N2C(=O)NC(NC(=O)c3ccncc3)(C(F)(F)F)C2=O)cc1 (stereo unspecified)	none (no result: CatS inh, CatB mixtures, CatB block, CatL block)
C=CCSc1nc(N)c(C(=O)Nc2ccccc2C)cc1C(N)=O	none
C=CCNS(=O)(=O)c1ccc(OCC(=O)OC)cc1	none
Cc1ccc(OCC(=O)Nc2ccc(N3CCCC3)cc2)cc1C	CatL block 60.9
CCOc1ccc(-c2nnn(CC(=O)NCc3ccc4c(c3)OCO4)n2)cc1	Htt clearance 75.7 (no result: CatS inh, CatB mixtures, CatB block, CatL block)
O=C(Nc1nnc(/N=C/c2ccco2)s1)c1ccc(F)cc1	Htt clearance 70.6
CCCN(CCC)CCNC(=O)c1cc2c(=O)n(C)c3ccccc3c2n1C	CatS inh 76.6
Cc1ccc(N(CC(=O)NC2CCC(C)CC2)S(=O)(=O)c2cccnc2)cc1 (stereo unspecified)	CatL block 71.8 (no result: Htt clearance)
Cn1c(C(=O)NCCN2CCN(c3ccccc3F)CC2)cc2c(=O)n(C)c3ccccc3c21	none (no result: Htt clearance)
Cc1ccc(S(=O)(=O)NCCC(=O)NCCN2CCCCCC2)cc1	CatL block 63.7 (no result: Htt clearance)
Cc1ccc(SCc2cn3c(C)csc3n2)cc1	none
CC(NS(=O)(=O)c1ccc(Cl)cc1)C(c1cccs1)N1CCN(C)CC1 (stereo unspecified)	Htt clearance 77.3 (no result: CatS inh, CatB mixtures, CatB block, CatL block)
O=C(CSc1nc2ccccc2[nH]1)NCc1ccco1	none
CN(C)CCNc1nc2c(c(=O)[nH]c(=O)n2C)n1CC(O)COc1ccc(Cl)cc1 (stereo unspecified)	CatL block 46.9
O=C(COC(=O)CCCN1C(=O)c2ccccc2C1=O)Nc1ncc(Cl)cc1Cl	Htt clearance 71.9
COc1ccc(N(CC(=O)O)S(=O)(=O)c2cccnc2)cc1	Htt clearance 71.2
Cn1c(C(=O)NCCCN2CCCC2=O)cc2c(=O)n(C)c3ccccc3c21	none (no result: Htt clearance)
O=C(NC1CCCCC1)c1nc2c(nnn2Cc2ccccc2Cl)c(=O)[nH]1	Htt clearance 73.7
CN(CCNC(=O)c1cc2c(=O)n(C)c3ccccc3c2n1C)Cc1ccccc1	CatS inh 71.5 (no result: CatL block, Htt clearance)
COC(=O)CN1CCN(C(=O)c2ccc(F)cc2)c2ccccc2C1	none
O=C(NC1CCCC1)C1C2C=CC(C2)C1C(=O)N1CCOCC1 (stereo unspecified)	Htt clearance 77.5
Cn1c(=O)oc2cc(S(=O)(=O)Nc3cccc4c3CCCC4)ccc21	none (no result: Htt clearance)
Cn1c(C(=O)NCCN2CCOCC2)cc2c(=O)n(C)c3ccccc3c21	CatS inh 80.8 (no result: CatL block)
O=C1CCc2nc3sc4c(c3c(=O)n2N1)CCCC4	Htt clearance 84.0
O=C(Nc1ccc2c(c1)OCO2)c1cccc(F)c1	none
Oc1ccccc1Nc1ncnc2c1oc1ccccc12	none
O=C(CCCc1ccccc1)Nc1cccnc1	none (no result: CatS inh, CatB mixtures, CatB block, CatL block)
COC(=O)c1ccccc1NC(=O)Cn1c(-c2nonc2N)nc2ccccc21	CatB mixtures 81.6, CatB block 70.0, CatL block 66.0 (no result: CatS inh)
N#Cc1nc(N2CCCC2)nc(N2CCCC2)n1	Htt clearance 72.7
O=C(NCc1cccc(C(F)(F)F)c1)C1CC(c2c(Cl)cccc2Cl)=NO1 (stereo unspecified)	none (no result: CatS inh, CatB mixtures, CatB block, CatL block)
Cn1c(COc2ccccc2)nnc1SCCC(=O)Nc1ccccc1	none
CCOC(=O)N1CCC(N2C(=O)c3ccccc3C2Nc2cc(C(=O)OC)cc(C(=O)OC)c2)CC1 (stereo unspecified)	none (no result: CatL block, Htt clearance)
COc1ccc(S(=O)(=O)N(CC(=O)O)c2ccccc2)cc1	none
O=C(Nc1nnc(-c2ccco2)s1)c1ccccc1	none (no result: Htt clearance)
N#Cc1ccsc1NC(=O)c1cnccn1	CatB block 65.5
CCOC(=O)N1CCN(C(=O)c2cn(CC)c3cc(N4CCN(C)CC4)c(F)cc3c2=O)CC1	none (no result: Htt clearance)
COc1ccc(N2CCN(CCCNS(=O)(=O)c3c(C)noc3/C=C/N(C)C)CC2)cc1	CatL block 74.9
CC(C)(C)c1cc(NC(=O)c2cccnc2)no1	Htt clearance 78.2
Cc1ccc(S(=O)(=O)NCCNC(=O)CN2CCCC2)cc1	none (no result: Htt clearance)
Cn1c(C(=O)N2CCN(Cc3ccccc3)CC2)cc2c(=O)n(C)c3ccccc3c21	CatS inh 51.4 (no result: Htt clearance)
O=C(NC1CC1)c1nc2c(nnn2Cc2ccccc2Cl)c(=O)[nH]1	none (no result: CatS inh, CatB mixtures, CatB block, CatL block)
N#Cc1nc(N2CCCCC2)nc(N2CCOCC2)n1	CatS inh 57.9, CatL block 57.7 (no result: Htt clearance)
Cc1ccc(CC(=O)Nc2ccccc2N2CCOCC2)cc1C	none (no result: CatS inh, CatB mixtures, CatB block, CatL block)
O=C(CNC(=O)c1ccco1)OCN1C(=O)c2ccccc2C1=O	CatB mixtures 25.2, CatB block 21.5
CCOCCc1nnc(NC(=O)C(CC)c2ccccc2)s1 (stereo unspecified)	none (no result: CatS inh, CatB mixtures, CatB block, CatL block)
CCN1CCN(C(=O)c2cc3c(=O)n(C)c4ccccc4c3n2C)CC1	none (no result: Htt clearance)
COC(=O)c1cccc(S(=O)(=O)N2CCC(C)CC2)c1	Htt clearance 71.4
O=C(CSc1nc2ccccc2[nH]1)NCCN1CCCCC1	CatL block 52.2
Cc1cc(N2CCN(C3CCCC3)CC2)n2nc(C)c(-c3ccccc3)c2n1	none (no result: Htt clearance)
c1ccc(Nc2ncnc3c2oc2ccccc23)cc1	Htt clearance 72.5
